{
  "source": "paper PMC7826789",
  "about": "(International Journal of Molecular Sciences, 2021);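 further: KINOMEscan scanMAX binding as percent activity remaining versus control; lower means stronger binding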",
  "data": [
    {"test_system": "TGFBR1", "conditions": "Compound Concentration (nM):1000", "units": {"Percent Control": "%"}, "values": [
      {"smiles": "CN1CCN(C(=O)c2ccc(NC(=O)Nc3ccc(N(C)c4ccnc(Nc5ccc(CS(C)(=O)=O)cc5)n4)cc3)cc2)CC1.Cl", "note": "[GW830263A]", "Percent Control": 88},
      {"smiles": "COc1cc2ncnc(Nc3ccc4c(cnn4Cc4ccccc4)c3)c2cc1OC.Cl", "note": "[GW282449A]", "Percent Control": 100},
      {"smiles": "CC1=C(C(=O)Nc2ccc3[nH]ncc3c2)C(c2ccc3ccccc3c2)CC(=O)N1", "note": "(stereo not shown) [GSK270822A]", "Percent Control": 85},
      {"smiles": "O=C(Nc1n[nH]c2nc(-c3ccc(O)cc3)c(Br)cc12)C1CC1", "note": "[SB-725317]", "Percent Control": 100},
      {"smiles": "CCS(=O)(=O)c1ccc(OC)c(Nc2ncc(-c3cccc(F)c3)o2)c1", "note": "[GW621970X]", "Percent Control": 100},
      {"smiles": "COc1ccc2cc(-c3c(-c4ccncc4)nc(-c4ccc(S(C)(=O)=O)cc4C)n3C)ccc2c1", "note": "[SB-633825]", "Percent Control": 9.7},
      {"smiles": "COc1ccccc1-c1cc(/C=C2\\C(=O)Nc3ncc(Br)cc32)cc(Br)c1O", "note": "[GW442130X]", "Percent Control": 100},
      {"smiles": "CN(C)c1cc2c(Nc3ccc4c(cnn4Cc4ccccc4)c3)ncnc2cn1", "note": "[GW282974X]", "Percent Control": 100},
      {"smiles": "COc1ccc2[nH]c3c4[nH]c5ccc(OC)cc5c4c4c(c3c2c1)C(=O)NC4=O", "note": "[GW296115X]", "Percent Control": 100},
      {"smiles": "COc1cccc(-n2ncc3c(N/N=C/c4ccncc4)ncnc32)c1", "note": "[GW784752X]", "Percent Control": 36},
      {"smiles": "CC1=C(C(=O)Nc2ccc3[nH]ncc3c2)C(c2ccc(Cl)c(Cl)c2)CC(=O)N1", "note": "(stereo not shown) [GSK299115A]", "Percent Control": 100},
      {"smiles": "COc1ccc(COc2ccc(Cc3cnc(N)nc3N)cc2OC)cc1", "note": "[GW632580X]", "Percent Control": 100},
      {"smiles": "NS(=O)(=O)c1ccc(N/N=C2\\C(=O)Nc3ccc(Cl)cc32)cc1", "note": "[GW280670X]", "Percent Control": 100},
      {"smiles": "COc1cccc(-c2c[nH]c3c(N/N=C/c4ccncc4)ncnc23)c1", "note": "[GW814408X]", "Percent Control": 55},
      {"smiles": "COC(=O)Nc1nc2ccc(Oc3ccc(NC(=O)Nc4cc(C(F)(F)F)ccc4F)cc3)cc2s1.Cl", "note": "[GW693917A]", "Percent Control": 100},
      {"smiles": "COc1ccc2c(-c3ccnc(Nc4cccc(OC(F)(F)F)c4)n3)cnn2n1", "note": "[GW810372X]", "Percent Control": 100},
      {"smiles": "NS(=O)(=O)c1ccc(N/N=C2\\C(=O)Nc3ccc(-c4cnco4)cc32)cc1", "note": "[GW276655]", "Percent Control": 100},
      {"smiles": "Cl.c1ccc(Cc2nc3ccc(Nc4ncnc5ccccc45)cc3[nH]2)cc1", "note": "[GR269666A]", "Percent Control": 100},
      {"smiles": "C/C(Nc1ccc(S(N)(=O)=O)cc1)=C1/C(=O)Nc2ccccc21", "note": "[GW335962X]", "Percent Control": 88},
      {"smiles": "COc1cc(N2CCN(C(C)C)CC2)ccc1Nc1nc(Nc2ccc(F)cc2C(=O)NC[C@@H](O)CO)c2cc[nH]c2n1", "note": "[GSK1392956A]", "Percent Control": 100},
      {"smiles": "Nc1ncnc2occ(-c3ccc(NC(=O)Nc4cc(C(F)(F)F)ccc4F)cc3)c12", "note": "[GW770249X]", "Percent Control": 100},
      {"smiles": "CC(C)COC(=O)c1ccc2c(c1)/C(=C/Nc1ccc(S(N)(=O)=O)cc1)C(=O)N2", "note": "[GW416981X]", "Percent Control": 100},
      {"smiles": "Cl.O=C(Nc1ccc(Oc2ccc3[nH]c(NC(=O)c4ccccc4)nc3c2)cc1)Nc1cc(C(F)(F)F)ccc1F", "note": "[GW709042A]", "Percent Control": 100},
      {"smiles": "CCc1ccc(Oc2nccc(-c3c(-c4ccc(F)cc4)ncn3C3CCNCC3)n2)cc1", "note": "[SB-242719]", "Percent Control": 96},
      {"smiles": "COc1cc(C)c(N(C)C(=O)CN(C)C)cc1Nc1nc(Nc2cccc(F)c2C(N)=O)c2cc[nH]c2n1", "note": "[GSK2219385]", "Percent Control": 100},
      {"smiles": "NS(=O)(=O)c1ccc(Nc2ncc(-c3ccccc3)o2)cc1", "note": "[GW572399X]", "Percent Control": 100},
      {"smiles": "CCS(=O)(=O)c1ccc(OC)c(Nc2ncc(-c3cccc(OC)c3)o2)c1", "note": "[GW580509X]", "Percent Control": 81},
      {"smiles": "C[C@@H](Oc1cc(-n2cnc3ccc(OC4CCN(C)CC4)cc32)sc1C(N)=O)c1ccccc1Cl", "note": "[GSK579289A]", "Percent Control": 100},
      {"smiles": "COc1cc2ncn(-c3cc(O[C@H](C)c4ccccc4Cl)c(C(N)=O)s3)c2cc1OC", "note": "[GSK237701A]", "Percent Control": 72},
      {"smiles": "O=C1Nc2ccc(C(=O)c3ccco3)cc2C1=Cc1cc(Cl)c(O)c(Cl)c1", "note": "[GW406108X]", "Percent Control": 99},
      {"smiles": "Cc1cc(O)cc(C)c1/C=C/c1cncc(C(N)=O)c1", "note": "[GW435821X]", "Percent Control": 84},
      {"smiles": "COc1cc(/C=N/Nc2ncnc3[nH]ncc23)ccc1O", "note": "[GW578748X]", "Percent Control": 100},
      {"smiles": "COc1cc(C=NNc2ncnc3c2cnn3-c2ccccc2)ccc1O", "note": "[GW513184X]", "Percent Control": 79},
      {"smiles": "NS(=O)(=O)c1ccc(N/N=C2\\C(=O)Nc3ccc(C(=O)NCCc4c[nH]cn4)cc32)cc1", "note": "[GW300660X]", "Percent Control": 100},
      {"smiles": "Cl.O=C(Nc1ccc(Oc2ccc3[nH]c(NC(=O)c4ccco4)nc3c2)cc1)Nc1cc(C(F)(F)F)ccc1F", "note": "[GW683134A]", "Percent Control": 91},
      {"smiles": "CN(C)CCNC(=O)Nc1ccc(N(C)c2ccnc(Nc3ccc(CS(C)(=O)=O)cc3)n2)cc1.Cl", "note": "[GW830900A]", "Percent Control": 100},
      {"smiles": "CCn1c(-c2nonc2N)nc2c(C#CC(C)(C)O)nc(OCCNC)cc21.Cl", "note": "[GSK949675]", "Percent Control": 100},
      {"smiles": "NS(=O)(=O)c1ccc(N/N=C2\\C(=O)Nc3ccc(C(=O)NCc4ccncc4)cc32)cc1", "note": "[GW300657X]", "Percent Control": 100},
      {"smiles": "Cl.O=S1CCN(Cc2ccc(-c3ccc4ncnc(Nc5ccc(OCc6ccccc6)c(F)c5)c4c3)o2)CC1", "note": "[GW576924A]", "Percent Control": 100},
      {"smiles": "Cl.O=C(O[C@H]1CN[C@H](C#Cc2cc3ncnc(Nc4ccc5c(cnn5Cc5ccccc5)c4)c3s2)C1)N1CCOCC1", "note": "[GSK200398A]", "Percent Control": 97}
    ]}
  ]
}
